Bioassay records (PubChem BioAssay)
HSD17B inhib – HSD17B dehydrogenase inhibition | Potency, µM (doses to about 57.1 µM), for the others: at the top dose activity change, negative = inhibition, hits mostly inhibitors | hit rate 7.6% among 75,000 | AID 893 | Q99714 | recombinant HSD17B10, NADH fluorescence kinetic;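 note: the protocol describes HADH2 (HSD17B10) and not the HSD17B4 of the title; nearly all actives have a fitted effect of over 70% in size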
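Activity followed as NADH fluorescence increase (ex 360, em 450 nm) every 30 seconds for 4 min, using final 90 uM beta-hydroxybutyryl CoA and 1 mM NAD+. Recombinant His-tagged enzyme, 20 nM, pH 9.0 Tris buffer, 15 min compound preincubation.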
HADH2 inh – blocks human hydroxyacyl-CoA dehydrogenase type II | Q99714 | recombinant HADH2, NADH fluorescence, beta-hydroxybutyryl-CoA | Potency, µM (highest dose often 57.1 µM), for the others: top-dose activity change, negative = inhibition, actives largely listed as inhibitors | hit rate 3.4% among 73,000 | AID 886; note: nearly all actives have a fitted effect of over 60% in size
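Activity measured as NADH fluorescence gain (360/450 nm), taken as the change between first and last reads of a 4-min kinetic run. Conditions: pH 9.0 Tris buffer, 20 nM E. coli-expressed His-tagged enzyme, 1 mM NAD+, 90 uM beta-hydroxybutyryl-CoA; 15-min compound preincubation.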
Bst PK mod – pyruvate kinase (B. stearothermophilus) modulation. purified pyruvate kinase, luminescence ATP production; ribose 5-phosphate activator present at AC10. Potency, µM. hit rate 1.2% among 51,000. AID 361; in the data active = potency below about 11 µM; inconclusive = mostly about 12 µM to 25 µM;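 the screen sought inhibitors and activators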;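 note: scaled between full activation by ribose 5 phosphate and full inhibition by luteolin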
15-hLO inh – inhibitors of human 15-lipoxygenase (ALOX15); purified 15hLO-1, xylenol orange hydroperoxide absorbance; hit rate 1.4% among 74,000; Potency, µM (series often up to 57.1 µM), without a hit: top-dose activity change, negative = inhibition, usual class: inhibitors; P16050; AID 887; note: nearly all actives have a fitted effect of over 55% in size
Target sequence (P16050 whole entry, looked up): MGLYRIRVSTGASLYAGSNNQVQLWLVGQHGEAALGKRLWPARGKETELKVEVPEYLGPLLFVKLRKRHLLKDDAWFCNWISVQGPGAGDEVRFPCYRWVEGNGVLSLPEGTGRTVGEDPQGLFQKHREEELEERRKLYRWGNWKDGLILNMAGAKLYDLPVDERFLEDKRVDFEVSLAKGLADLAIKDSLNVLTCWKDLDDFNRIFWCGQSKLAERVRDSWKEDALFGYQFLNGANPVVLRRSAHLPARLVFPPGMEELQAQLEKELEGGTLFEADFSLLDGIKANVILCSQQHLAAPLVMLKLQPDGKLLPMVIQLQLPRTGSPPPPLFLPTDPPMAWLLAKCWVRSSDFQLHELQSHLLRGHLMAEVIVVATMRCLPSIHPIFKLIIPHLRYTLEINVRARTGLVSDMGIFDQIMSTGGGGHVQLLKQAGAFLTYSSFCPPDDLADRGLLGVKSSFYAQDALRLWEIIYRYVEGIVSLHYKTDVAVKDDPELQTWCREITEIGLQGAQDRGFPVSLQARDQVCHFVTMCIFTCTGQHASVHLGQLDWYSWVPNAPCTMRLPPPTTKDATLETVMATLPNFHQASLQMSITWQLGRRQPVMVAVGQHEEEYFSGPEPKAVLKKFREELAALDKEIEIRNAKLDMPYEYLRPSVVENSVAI
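Compounds were preincubated 15 min at room temperature with 40 nM purified human enzyme (25 mM Hepes pH 7.5, 0.01% Triton X-100); 50 uM arachidonic acid reacted 6 min. Fe-xylenol orange detection, 30 min, absorbance ratio 573/405 nm.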
Luciferase inh – inhibitors of firefly luciferase; P08659; purified firefly luciferase, luminescence, 8 min; Potency, µM (top dose mostly 57.1 µM), without a hit: at the highest dose activity change, negative = inhibition, usual class: inhibitors; hit rate 2.2% among 72,000; AID 411; note: nearly all actives have a fitted effect of over 40% in size
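qHTS concentration-response profiling: light output of P. pyralis luciferase with luciferin and 10 uM ATP, imidazole buffer pH 7.2. Read by luminescence after 8-min room-temperature incubation.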
ERK AVP inh – inhibitors of vasopressin-stimulated ERK signaling pathway; HEK293-V1b, vasopressin-stimulated pERK AlphaScreen; Potency, µM (series often up to 57.5 µM), inactives show top-dose activity, negative = inhibition, most hits filed as inhibitors; hit rate 0.99% among 72,000; AID 995; note: nearly all actives have a fitted effect of over 55% in size
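HEK293 cells stably expressing V1b receptor, seeded overnight in 1% FBS, were treated with compounds for 30 min at 37C, then stimulated 5 min with 25 nM vasopressin; phospho-ERK read by AlphaScreen SureFire after lysis.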
Starred values were filed as active, the others as inactive; [ ] = dose if it differs, or a comment. A selection: hits, their analogues and other compounds. The true share with any hit is near 11%. Unless noted, calls come from the whole dose curve; as a rule, active = well fitted curve in the direction sought with a large enough effect; inconclusive = small, poorly fitted or top-dose-only effect, or another doubt; inactive = no such curve, though single readings can be large; an effect the other way counts as inactive or inconclusive. Unless noted, % is set by controls: 0 for no effect and ±100 for the full control effect; potency is the fitted concentration of half-maximal effect.

For COC(=O)C/C=C\[C@@H](C)[C@@H](/C=N\O[C@@H](C)c1cn([C@H]2COC[C@H]2O)nn1)OC the results were HSD17B inhib -0.7%[11.4 µM], HADH2 inh 3.3%[11.4 µM], 15-hLO inh -1.9%[11.4 µM], Luciferase inh -0.7%[11.4 µM] and ERK AVP inh -6.0%[11.5 µM].
`CCN(CCO)C[C@H]1CCC[C@H]2CCCC[C@@H]21` gave HSD17B inhib 4.1%[11.4 µM], HADH2 inh 9.0%[11.4 µM], 15-hLO inh -6.1%[11.4 µM], Luciferase inh 1.0%[11.4 µM] and ERK AVP inh 12.9%[11.5 µM].
CCOC(=O)C1=C(N)OC2=C(C(=O)CCC2)C1c1cccnc1 (configuration not stated) was read as HSD17B inhib 10.7%, HADH2 inh -7.8%, Bst PK mod >57, 15-hLO inh -1.3%, Luciferase inh 5.8% and ERK AVP inh -6.9%.
O=C(O)Cc1ccc2[nH]c3ccc(CC(=O)O)cc3c2c1 was read as HSD17B inhib 25.1µM*, HADH2 inh -21.4%, 15-hLO inh 6.4%, Luciferase inh -0.3% and ERK AVP inh -5.7%.
For CC(C)=CCC/C(C)=C/CO/N=C1/[C@H]2O[C@@H]2[C@@H](O)[C@H]2[C@H]1CCn1c(=O)n(-c3ccccc3)c(=O)n12 the results were HSD17B inhib 2.8%[11.4 µM], HADH2 inh 13.6%[11.4 µM], 15-hLO inh -20.4%[11.4 µM], Luciferase inh 1.3%[11.4 µM] and ERK AVP inh -0.8%[11.5 µM].
C=C1CSc2nc(=O)c3c4c(sc3n21)CCC4 was read as HSD17B inhib 6.1%, HADH2 inh -4.7%, 15-hLO inh 2.8%, Luciferase inh 0.7% and ERK AVP inh -1.6%.
CO[C@@H]1COC(=O)[C@H]2CCCN2C(=O)[C@@H](C)COC(=O)C/C=C\[C@H]1C was read as HSD17B inhib 2.9%[11.4 µM], HADH2 inh 7.8%[11.4 µM], 15-hLO inh 4.2%[11.4 µM], Luciferase inh 1.0%[11.4 µM] and ERK AVP inh 23.7%[11.5 µM].
For CCc1nc(OCc2ccco2)c2sc3nc4c(cc3c2n1)COC(C)(C)C4 the results were HSD17B inhib 20µM*, HADH2 inh inconclusive, Bst PK mod >57, 15-hLO inh -24.4%, Luciferase inh -7.2% and ERK AVP inh inconclusive.
For Cc1nn(-c2ccccc2)c2nc(-c3ccncc3)cc(C(=O)NCc3ccco3)c12 the results were HSD17B inhib inconclusive, HADH2 inh inconclusive, 15-hLO inh 25.1µM*, Luciferase inh -5.0% and ERK AVP inh -15.2%.
For COc1ccc(-c2cc(C(F)(F)F)n3ncc(C(=O)NCc4ccco4)c3n2)cc1 the results were HSD17B inhib -29.7%, HADH2 inh 12.7%, 15-hLO inh -2.7%, Luciferase inh -1.1% and ERK AVP inh -17.5%.
`COc1ccc2[nH]c(=O)c(CN(C(=O)c3ccccn3)C3CCCCC3)cc2c1` gave HSD17B inhib inconclusive, HADH2 inh inconclusive, Bst PK mod >57, 15-hLO inh -17.0%, Luciferase inh 0.2% and ERK AVP inh -8.0%.
CC1CCC(C(=O)O)NC1c1cccc(N2CCCC2=O)c1 (configuration not stated) was read as HSD17B inhib 3.4%[11.4 µM], HADH2 inh -7.4%[11.4 µM], 15-hLO inh 5.8%[11.4 µM] and ERK AVP inh 11.8%[11.5 µM].
Screening O=C(Nc1cccc(C(F)(F)F)c1)C1CCCN1S(=O)(=O)c1cccc2cccnc12 (configuration not stated) returned HSD17B inhib -4.5%, HADH2 inh 2.7%, Bst PK mod 8.29*, 15-hLO inh -13.6%, Luciferase inh 2.1% and ERK AVP inh 10.2%.
Screening C=CCNC(=O)c1ccc(OC)cc1OC returned HSD17B inhib 5.7%, HADH2 inh 5.4%, Bst PK mod >57, 15-hLO inh 4.5%, Luciferase inh 0.1% and ERK AVP inh -23.8%.
Cc1ccc(-c2cc(C(F)F)nc(N3CCC(C)CC3)n2)cc1 was read as HSD17B inhib 31.6µM*, HADH2 inh -12.4%, Bst PK mod >57, 15-hLO inh 1.7%, Luciferase inh 1.5% and ERK AVP inh 27.0%.
For CO/N=C1/[C@H]2O[C@@H]2[C@@H](O)[C@H]2[C@H]1CCn1c(=O)n(-c3ccccc3)c(=O)n12 the results were HSD17B inhib -4.1%[11.4 µM], HADH2 inh 1.9%[11.4 µM], 15-hLO inh -16.9%[11.4 µM], Luciferase inh 0.1%[11.4 µM] and ERK AVP inh 1.4%[11.5 µM].
Screening CCN1CCC[C@H]1CNC(=O)c1c(O)c(Cl)cc(Cl)c1OC returned HSD17B inhib inconclusive, HADH2 inh 5.6%, 15-hLO inh 1.1%[25.6 µM], Luciferase inh 12.6µM* and ERK AVP inh -6.8%.
`COC(=O)Cc1c(C)c2c(O)cc(C)cc2oc1=O` gave HSD17B inhib 31.6µM*, HADH2 inh -17.2%, 15-hLO inh 7.9%, Luciferase inh -0.3% and ERK AVP inh -27.0%.
CCOC(=O)c1cnn2c(C)cc(-c3ccccc3)nc12 was read as HSD17B inhib 25.1µM*, HADH2 inh 25.1µM*, 15-hLO inh -11.2%, Luciferase inh -20.3% and ERK AVP inh -4.0%.
N#Cc1c(C(F)(F)F)cc(-c2ccco2)nc1SCc1ccccn1 was read as HSD17B inhib 31.6µM*, HADH2 inh 51.9%, Bst PK mod >57, 15-hLO inh -18.3%, Luciferase inh -0.2% and ERK AVP inh 2.1%.
`COc1ccc(-c2cc(=O)c3ccccc3s2)cc1` gave HSD17B inhib inconclusive, HADH2 inh 9.4%, Bst PK mod 0.875*, 15-hLO inh inconclusive, Luciferase inh 15.8µM* and ERK AVP inh 12.6µM*.
`COc1ccc(-c2cc(=O)c3ccccc3o2)cc1` gave HSD17B inhib 1µM*, 15-hLO inh -2.1% and ERK AVP inh -5.8%.
`COc1ccccc1C(=O)Nc1ccc(C(=O)O)cc1` gave HSD17B inhib 7.9%, HADH2 inh -4.7%, Bst PK mod >57, 15-hLO inh 1.1%, Luciferase inh 3.9% and ERK AVP inh 0.1%.
Screening Nc1cccc(-c2nc3ccc(N)cc3s2)c1 returned HSD17B inhib 25.1µM*, HADH2 inh inconclusive, Bst PK mod 0.711*, 15-hLO inh 1.5%, Luciferase inh 1µM* and ERK AVP inh -18.1%.
`COc1ccc(-c2nc(-c3cccc(C)c3)no2)cc1OC` gave HSD17B inhib inconclusive, HADH2 inh -15.7%, Bst PK mod >57, 15-hLO inh -2.0%, Luciferase inh -11.8% and ERK AVP inh -24.1%.
For CCCn1c(NC(=O)C2CCN(S(=O)(=O)c3cccs3)CC2)nc2ccccc21 the results were HSD17B inhib -3.3%, HADH2 inh -1.8%, Bst PK mod >57, 15-hLO inh 12.0%, Luciferase inh -0.2% and ERK AVP inh 12.6µM*.
CCOC(=O)c1c(C)n(OCc2ccccc2)c2ccc3nonc3c12 was read as HSD17B inhib 25.1µM*, HADH2 inh 25.1µM*, 15-hLO inh -6.7%, Luciferase inh 1.2% and ERK AVP inh 65.9%.
